# According to PubChem BioAssay (NCI):
# This is part of a sample that, as a whole, favours compounds with a hit. Of some 83,000 tested, about 20% had one in any assay.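 Compound tested at a single concentration for 48 hours in 96-well plates; a percent growth value below 10 was scored as active.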 Unmarked numbers belong to inactive results. Calls of active or inactive are those of the source.
# Assays:
# Experiment in all cases: NCI-60 one-dose screen, 48 h (100 = growth as untreated, 0 = no growth, -100 = all killed)
# Settings in all cases: 10 µM unless noted
# NCI-H23 lung = system: NCI-H23 lung
# NCI-H226 lung = system: NCI-H226 lung
# NCI-H322M lung = system: NCI-H322M lung
# HOP-62 NSCLC = system: HOP-62 NSCLC
# NCI-H460 lung = system: NCI-H460 lung
# HOP-92 NSCLC = system: HOP-92 NSCLC
# NCI-H522 lung = system: NCI-H522 lung
# A549/ATCC NSCLC = system: A549/ATCC NSCLC
# 786-0 renal = system: 786-0 renal
# COLO 205 colon = system: COLO 205 colon
Structure (SMILES),growth (NCI-H23 lung),growth (NCI-H226 lung),growth (NCI-H322M lung),growth (HOP-62 NSCLC),growth (NCI-H460 lung),growth (HOP-92 NSCLC),growth (NCI-H522 lung),growth (A549/ATCC NSCLC),growth (786-0 renal),growth (COLO 205 colon)
CCCCCCCCCCCCCCCC[N+]1(CC)CCCC1,-28.6% (active),-9.79% (active),1.53% (active),-49.7% (active),-66.8% (active),-29.1% (active),-73.7% (active),-63.1% (active),-57.7% (active),-90.4% (active)
Cc1cc(Cl)ccc1Nc1nc(C(F)(F)F)ccc1C(=O)N/N=C/c1ccc(F)cc1,16.4%,22.9%,9.9% (active),5.92% (active),2.29% (active),-18.1% (active),-9.21% (active),16.5%,-50.7% (active),13.9%
CCCCCCCCCC(=O)Oc1ccc(/C(=C(/C)c2ccccc2)c2ccc(OCCN3CCCC3)cc2)cc1,26.8%,65.7%,32.8%,-1.82% (active),-7.47% (active),-19% (active),-26.3% (active),11.3%,-58.6% (active),-57.1% (active)
COc1cc(-c2cnc3nonc3n2)c(OC)c2c1OCO2,95.4%,95.6%,90.9%,101%,102%,97.9%,78.7%,94.1%,104%,113%
O=C(/C=C/c1cc2ccccc2[nH]c1=O)/C=C/c1cc2ccccc2[nH]c1=O,-41.6% (active),-30.3% (active),86.9%,0.443% (active),-36.7% (active),68.7%,-51.1% (active),-8% (active),-59.5% (active),-11.6% (active)
CSc1ncnc2c1ncn2C1CCCO1 (stereo not given),96.1%,90.1%,90.9%,99.7%,105%,141%,121%,106%,104%,119%
OCCNCCNc1c2ccccc2nc2ccccc12,64.8%,58.3%,52.7%,60.7%,54.6%,81.1%,41.6%,98.2%,84.9%,47.9%
C=CC[N+]1(CCO)CCN=C1CCCCCCCCCCCCC (stereo not given),-86.7% (active),3.45% (active),73.9%,-90.5% (active),-85.8% (active),-18.3% (active),-82.6% (active),0.535% (active),-97.1% (active),-91.4% (active)
COc1cc2c(=O)n(CC3CCCCC3)c3c4cc[nH]c4ncc3c2cc1OC,45.3%,34.5%,59%,19.2%,21.1%,1.65% (active),35.1%,31.6%,46.4%,6.79% (active)
Nc1c(C(=O)Nc2cccc3c2OCCO3)sc2nc3c(cc12)C(=O)CCC3,46.4%,27.9%,45.3%,46%,8.5% (active),107%,2.24% (active),37.7%,44.5%,-3.5% (active)
O=C1/C(=C/c2ccc(F)cc2)CN(C(=O)CCN2CCC(=NO)CC2)C/C1=C\c1ccc(F)cc1,-26.5% (active),72.8%,-11.8% (active),-37.7% (active),-26.9% (active),-5.42% (active),-72.6% (active),28.4%,-44.7% (active),-81.9% (active)
C/C(Cc1ccc(Cl)cc1)=C(\c1ccc(OCCN2CCCCCC2)cc1)c1ccc(OC(=O)Cc2ccccc2)cc1,71.3%,84.1%,67.3%,85.7%,18.2%,48.4%,62.9%,61.3%,65%,-45.1% (active)
CC(=O)OCC(=O)C1CCC=CC1OC(C)=O (stereo not given),97.7%,92.6%,88.8%,86.3%,108%,98.9%,75.1%,94.4%,99.2%,110%
COc1cnc2c(c1)C(=O)c1c-2n(CCCN2CCCC2)c(=O)c2cc([N+](=O)[O-])ccc12,-7.75% (active),-79.4% (active),-11.9% (active),-16.8% (active),-60.1% (active),16.4%,-31% (active),-44.8% (active),-90.9% (active),2.24% (active)
Cc1ccn2c(-c3csc(Nc4cccc(O)c4)n3)c(C)nc2c1,25.5%,35.7%,58.4%,2.98% (active),13.7%,52.2%,-17.4% (active),38.9%,40.1%,-87.1% (active)
Cc1ccc(-c2nc(/C=N/Nc3cc(C)nc4ccc(Cl)cc34)c(C)o2)cc1,44.5%,81.3%,-82.5% (active),74.9%,-77.2% (active),29.9%,-69.5% (active),-47.4% (active),-93.2% (active),-86% (active)
Cc1ccc(Nc2nc(N)nc(Nc3ccc4ccccc4c3)n2)cc1,69.2%,89.8%,52.4%,47%,14.6%,21.1%,6.88% (active),30.9%,46.6%,18.7%
CC1=NNC(=O)C1C (stereo not given),100%,93.5%,585%,87.4%,114%,102%,85.9%,98.6%,103%,110%
CCN(C(=O)CN1CCN(c2cc3c(cc2F)c(=O)c(C(=O)O)cn3CC)CC1)c1nc(-c2ccccc2)cs1,9.94% (active),18.2%,17.7%,15.5%,5.71% (active),-31.8% (active),-15.4% (active),4.66% (active),14.3%,-51.9% (active)
CSc1nc(NCCCNc2ccnc3cc(Cl)ccc23)cc(-c2ccccc2)n1,67.6%,84.4%,85.5%,81.3%,70%,33.5%,73.5%,74.3%,72.9%,-76% (active)
CCc1ccccc1NC(=O)c1sc2nc3c(cc2c1N)C(=O)CCC3,38.2%,67.3%,46.3%,35.5%,6.42% (active),84.8%,-11.6% (active),21.5%,35.1%,-7.87% (active)
COc1cccc(NC(=O)c2sc3nc4c(cc3c2N)CN(Cc2ccccc2)CC4)c1,81.2%,57.2%,74%,31.4%,45.6%,42.1%,68%,62.1%,37.2%,78.6%
O=C1c2c[n+](Cc3ccccc3)ccc2-c2nc3ccccc3c3ccnc1c23,-32.8% (active),-92.2% (active),-17.8% (active),-27.2% (active),-55% (active),-45.4% (active),-66.3% (active),-26.1% (active),-5.78% (active),-90.1% (active)
O=S(=O)(NCCCNc1cc(-c2cn(-c3ccccc3)nc2-c2cccc(O)c2)ccn1)c1ccccc1,65.9%,41.9%,60.4%,77.3%,39%,45.2%,52.5%,35.8%,13.1%,-12.1% (active)
CC(C)(C)n1cc(-c2ccnc(NCCCNS(=O)(=O)c3cccc4ccccc34)c2)c(-c2cccc(O)c2)n1,42.1%,41%,43.4%,47.7%,2.1% (active),37.7%,15.8%,29.2%,-0.248% (active),-79.1% (active)
N#Cc1c2c(nc3n[nH]c(N)c13)CCCC2,99.6%,110%,128%,100%,108%,79%,104%,108%,106%,148%
COc1ccc2nc3cc(Cl)ccc3c(N3CCN(c4ccnc(N5CCN(C)CC5)n4)CC3)c2c1,34.6%,90.2%,94.2%,73.4%,64.7%,59.6%,-60.4% (active),83.4%,78.9%,-45.3% (active)
O=C1c2ccccc2-c2nccc3cc(Cl)nc1c23,-62.3% (active),48.2%,95.7%,47.6%,40.2%,21.2%,-75.9% (active),73%,71.1%,54.7%
